Earlier results in PubChem BioAssay AID977610.
Screen size: about 3,600 compounds; about 3,600 (100%) were called active. No cut-off is given here; in the data, nearly all actives have Ki up to about 18000 µM. So high a share suggests a set chosen from earlier hits. The list shows a part of the results. Numbered stars: 1 amine (or outer) side, 2 acyl side, 3 side chain; on linkers, the order of the positions; unused ones are H or OH. Starred links: 1 amine or outer side, 2 acyl side, 3 side chain; linkers in the order of their positions; H or OH if unused. Positions of bridges follow the written chain, without caps; N, C: chain ends. Bridge positions count the residues as written; N and C are the ends. Square brackets hold non-standard residues; d marks the D form. Residues, ends and D or L forms follow the SMILES beside them. Peptide text beside a SMILES is read from it. X2 = CC[C@H](C)[C@H](N[*:1])c1cnnn1[C@@H](C)C(=O)[*:2]; Orn(CH(NH2)2) = NC(N)NCCC[C@H](N)C(=O)O; X1 = C(CS[*:2])CN(CCCS[*:3])[*:1]

Assay: PubChem AID 977610
Conditions: PDB protein-ligand complexes, literature Ki

## CC[C@H](C)[C@@H]1NC(=O)[C@@H]2CCCN2C(=O)[C@H](C)n2nncc2[C@H]([C@@H](C)CC)NC(=O)[C@H](CO)NC(=O)[C@H](CCCCN)NC(=O)[C@H]([C@@H](C)O)NC(=O)[C@@H](NC(=O)[C@@H](N)CCCNC(N)N)CSSC[C@@H](C(=O)N[C@@H](Cc2ccccc2)C(=O)O)NC1=O (H-[Orn(CH(NH2)2)]CTKS[X2]PICF-OH; disulfide 2-9)
protein: bovine CATIONIC TRYPSIN, PDB entry 4abj
  Ki: 0.034 µM (active)

## NC(=O)[C@H](CCC(=O)O)NC(=O)[C@H](CCC(=O)O)NC(=O)[C@H](Cc1cc(-c2ccc(-c3cccc(Cl)c3)cc2)no1)C[P+](O)(O)c1ccc(Br)cc1
protein: Macrophage metalloelastase (F171D mutation), PDB entry 4gql
  Ki: 0.00026 µM (active)

## NC(=O)[C@H](CCC(=O)O)NC(=O)[C@H](CCC(=O)O)NC(=O)[C@H](Cc1cc(-c2ccccc2)no1)C[P+](O)(O)c1ccc(Br)cc1
protein: Macrophage metalloelastase (F171D mutation), PDB entry 4gr3
  Ki: 0.0155 µM (active)

## OC[C@@]1(F)OC[C@H](O)[C@@H](O)[C@@H]1O
protein: ALPHA-1,4-GLUCAN LYASE ISOZYME 1, PDB entry 4amx
  Ki: 6500 µM (active)

## OC[C@]1(F)OC[C@H](O)[C@@H](O)[C@@H]1O
protein: ALPHA-1,4-GLUCAN LYASE ISOZYME 1, PDB entry 4amw
  Ki: 28300 µM (active)

## NC1NN=C(S(N)(=O)=O)S1 (stereo not given)
protein: human carbonic anhydrase II, PDB entry 2hnc
  Ki: 0.06 µM (active)

## C[C@@H]1C[C@H]2[C@@H]3CCC4=CC(=O)C=C[C@]4(C)[C@@]3(Cl)[C@@H](O)C[C@]2(C)[C@@]1(OC(=O)c1ccco1)C(O)CCl (stereo not given in full)
protein: Glucocorticoid receptor GR LBD, PDB entry 4p6w
  Ki: 0.0007 µM (active)

## Nc1[nH]c(N)c2ccccc12
protein: PDE10A2, PDB entry 4llj
  Ki: 380 µM (active)

## CCNC(=O)CN[C@@H](C(=O)N1CC[C@H]1C(=O)NCc1ccc(C(N)N)cc1)C1CCCCC1
protein: THROMBIN, PDB entry 4baq
  Ki: 0.00098 µM (active)

## CCCNC(=O)CN[C@@H](C(=O)N1CC[C@H]1C(=O)NCc1ccc(C(N)N)cc1)C1CCCCC1
protein: THROMBIN, PDB entry 4bak
  Ki: 0.00122 µM (active)

## CNC(=O)CN[C@@H](C(=O)N1CC[C@H]1C(=O)NCc1ccc(C(N)N)cc1)C1CCCCC1
protein: THROMBIN, PDB entry 4ban
  Ki: 0.00243 µM (active)

## CC[C@H](C)[C@H](NC(C)=O)C(=O)N[C@@H](Cc1ccc(O)cc1)C(=O)N[C@@H](Cc1ccc(O)cc1)[P+](O)(O)O
protein: Human angiotenisn converting enzyme N-domain, PDB entry 4bzs
  Ki: 0.075 µM (active)

## O=C(N[C@@H](Cc1ccccc1)[P+](O)(O)C[C@H](Cc1cc(-c2ccccc2)no1)C(=O)N[C@@H](Cc1ccc(O)cc1)C(=O)O)OCc1ccccc1
protein: ANGIOTENSIN-CONVERTING ENZYME, PDB entry 4ca8
  Ki: 0.21 µM (active)

## O=C(N[C@@H](Cc1ccccc1)[P+](O)(O)C[C@@H](Cc1cc(-c2ccccc2)no1)C(=O)N[C@@H](Cc1ccc(O)cc1)C(=O)O)OCc1ccccc1
protein: ANGIOTENSIN-CONVERTING ENZYME N-DOMAIN, PDB entry 4ca6
  Ki: 0.18 µM (active)
protein: ANGIOTENSIN-CONVERTING ENZYME, PDB entry 4ca5
  Ki: 0.00041 µM (active)
protein: ANGIOTENSIN-CONVERTING ENZYME, PDB entry 4ca7
  Ki: 0.044 µM (active)

## CC(C)C[C@H](NC(=O)[C@@H]1CSS[C@H]2CSSC[C@H](NC(=O)CNC(=O)[C@H](CCCN=C(N)N)NC(=O)CNC(=O)[C@H](CC(C)C)NC(=O)[C@H](C)NC(=O)[C@@H](NC(=O)CN)C2)C(=O)N[C@@H](CCC(=O)O)C(=O)N[C@@H](CC(N)=O)C(=O)N[C@@H](Cc2cnc[nH]2)C(=O)N[C@@H](CCCN=C(N)N)C(=O)N1)C(N)=O
protein: Urokinase-type plasminogen activator, PDB entry 4os4
  Ki: 13.6 µM (active)

## CC(C)C[C@H](NC(=O)[C@@H]1CSSCCCN2CCCSSC[C@H](NC(=O)CNC(=O)[C@H](CCCN=C(N)N)NC(=O)CNC(=O)[C@H](CC(C)C)NC(=O)[C@H](C)NC(=O)[C@@H](NC(=O)CN)CC2=O)C(=O)N[C@@H](CCC(=O)O)C(=O)N[C@@H](CC(N)=O)C(=O)N[C@@H](Cc2cnc[nH]2)C(=O)N[C@@H](CCCN=C(N)N)C(=O)N1)C(N)=O (H-GDALGRGCENHRCL-NH2; linker 2-8-13 via X1)
protein: Urokinase-type plasminogen activator, PDB entry 4os7
  Ki: 24 µM (active)

## CC(C)C[C@H](NC(=O)[C@@H]1CSSC[C@H]2C[C@H](NC(=O)CN)C(=O)N[C@@H](C)C(=O)N[C@@H](CC(C)C)C(=O)NCC(=O)N[C@@H](CCCN=C(N)N)C(=O)NCC(=O)N[C@@H](CSS2)C(=O)N[C@@H](CCC(=O)O)C(=O)N[C@@H](CC(N)=O)C(=O)N[C@@H](Cc2cnc[nH]2)C(=O)N[C@@H](CCCN=C(N)N)C(=O)N1)C(N)=O
protein: Urokinase-type plasminogen activator, PDB entry 4os5
  Ki: 23.7 µM (active)

## CC(C)C[C@H](NC(=O)[C@@H]1CSS[C@@H]2CSSC[C@H](NC(=O)CNC(=O)[C@H](CCCN=C(N)N)NC(=O)CNC(=O)[C@H](CC(C)C)NC(=O)[C@H](C)NC(=O)[C@@H](NC(=O)CN)C2)C(=O)N[C@@H](CCC(=O)O)C(=O)N[C@@H](CC(N)=O)C(=O)N[C@@H](Cc2cnc[nH]2)C(=O)N[C@@H](CCCN=C(N)N)C(=O)N1)C(N)=O
protein: Urokinase-type plasminogen activator, PDB entry 4os1
  Ki: 2.5 µM (active)

## C[C@@H](N)C(=O)N[C@H](C)C(=O)O (H-[dA]-[dA]-OH)
protein: vancomycin resistance D,D-dipeptidase/D,D-pentapeptidase VanXYc D59S mutant, PDB entry 4oak
  Ki: 59.7 µM (active)

## O=c1[nH]c(=O)n([C@@H]2O[C@H](CO[P+](O)(O)O[P+](O)(O)O[C@H]3O[C@H](CO)[C@H](O)[C@H](O)[C@H]3O)[C@@H](O)[C@H]2O)cc1-c1ccccc1
protein: Histo-blood group ABO system transferase, PDB entry 3v0l
  Ki: 3 µM (active)

## O=c1[nH]c(=O)n([C@@H]2O[C@H](CO[P+](O)(O)O[P+](O)(O)O)[C@@H](O)[C@H]2O)cc1-c1ccc(CO)s1
protein: Histo-blood group ABO system transferase, PDB entry 3v0p
  Ki: 0.53 µM (active)

## N[C@](CF)(Cc1c[nH]c2ccccc12)C(=O)O
protein: Pyridoxal-dependent decarboxylase domain protein RUMGNA-01526, PDB entry 4obv
  Ki: 178000 µM (active)

## CN(C)CCOc1cccc(-c2ccc(Cl)cc2)c1CN1CCN(c2ccc(C(=O)NS(=O)(=O)c3ccc(NCC4CCOCC4)c([N+](=O)[O-])c3)c(Oc3ccc4[nH]ccc4c3)c2)CC1
protein: Apoptosis regulator Bcl-2, PDB entry 4lxe
  Ki: 0.0001 µM (active)
protein: Apoptosis regulator Bcl-2, PDB entry 4man
  Ki: 1e-05 µM (active)

## CN1C(=O)[C@@](CCC2CCCCC2)(C[C@H]2CCC[C@@H](Nc3ccc4ccccc4n3)C2)N=C1N
protein: Beta-secretase 1 BACE 1, PDB entry 4r95
  Ki: 0.014 µM (active)

## COc1ccc(-c2cc(Oc3cc(C)cc(OC)c3)cc(C)n2)cc1
protein: Macrophage migration inhibitory factor-like protein MIF, PDB entry 4p7s
  Ki: 0.038 µM (active)

## Cc1cc(Oc2cccc(O)c2)cc(-c2ccccc2)n1
protein: Macrophage migration inhibitory factor-like protein MIF, PDB entry 4p7m
  Ki: 0.039 µM (active)

## COc1cc(O)c2c(c1)/C=C/C[C@H](O)[C@H](O)C(O)CCC[C@H](C)OC2=O (stereo not given in full)
protein: Tak1-Tab1 fusion protein, PDB entry 4gs6
  Ki: 0.071 µM (active)

## Cc1ncc(CO[P+](O)(O)O)c(CNc2co[nH]c2=O)c1O
protein: methionine gamma-lyase MGL, PDB entry 4oma
  Ki: 68 µM (active)

## CCCN1CCC(c2nc3c(C(N)=O)cccc3[nH]2)CC1
protein: Poly [ADP-ribose] polymerase 1, PARP-1, PDB entry 2rcw
  Ki: 0.008 µM (active)

## O=C(O)Cc1nn(Cc2nc3cc(C(F)(F)F)ccc3s2)c(=O)c2ccccc12
protein: Lactoylglutathione lyase, PDB entry 4kyh
  Ki: 1.2 µM (active)

## O=C(NS(=O)(=O)c1ccc(NC2CCOCC2)c([N+](=O)[O-])c1)c1ccc(N2CCN(CC3=C(c4ccc(Cl)cc4)CCOC3)CC2)cc1
protein: Apoptosis regulator Bcl-2, PDB entry 4lxd
  Ki: 0.059 µM (active)

## CC1(C)CCC(c2ccc(Cl)cc2)=C(CN2CCN(c3ccc(C(=O)NS(=O)(=O)c4ccc(N[C@H](CCN5CCOCC5)CSc5ccccc5)c(S(=O)(=O)C(F)(F)F)c4)cc3)CC2)C1
protein: Apoptosis regulator Bcl-2, PDB entry 4lvt
  Ki: 4.4e-05 µM (active)
